Rows were chosen to be rich in hits. Some 5.2% of all compounds tested hit in one or more screens of this group.
esBAF inh = Bmi1 luciferase reporter increase in mESCs, primary screen, esBAF inhibitor project, mouse ES cells, Bmi1 luciferase knock-in, single point; 2% of 350,000 active; AID 602393, 2012; reporter increase, % at 12.5 µM; 24 h; 100% = twice the neutral-well signal; in the data active = activation above about 40%; inconclusive = no clear call, values can overlap the other calls;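 note: 0% = median of the plate's neutral control wells and 100% = double that signal; a rise in the Bmi1 reporter signal indicates esBAF inhibition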
SMARCA2 activ = SMARCA2 (BRM) function activators, primary screen, cell-based, luminescence, high throughput. activation, % at 9.1 µM. AID 652017, 2013. MG213 cells, MMTV-luciferase reporter, dexamethasone, overnight. 1% of 370,000 active; in the data active = activation above about 7.8%;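 note: 0% = vehicle wells and 100% = reference activator wells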
NadD inh = inhibitors of S. aureus NadD, primary screen, biochemical, colorimetric, uHTS. purified NadD enzyme, colorimetric absorbance read-out. inhibition, % at 20 µM. 0.78% of 360,000 active; in the data active = inhibition above about 26%
NR3A LBD binder = binders of NR3A ligand-binding domain, primary screen, biophysical, differential scanning fluorimetry, uHTS. Tm shift relative to glycine control, % at 25 µM. NR3A LBD differential scanning fluorimetry, Tm shift; 0% = protein alone, 100% = glycine-bound protein. 2.5% of 340,000 active;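 active = melting temperature shift of at least 10% of the positive control shift, at one fixed dose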
Vif imaging = HIV Vif self-association inhibitors, primary screen, imaging, HEK293T, single point. inhibition, % at 7.49 µM. 0.35% of 340,000 active. HEK293T cells, Vif self-association by quenched fluorescence, 24 h; in the data active = inhibition above about 50%, passing the limit was not always enough; inconclusive = no clear call, values can overlap the other calls; inactive = below about 31%
SKN-1 inh = suppressors of acrylamide-induced Pgst-4::GFP reporter in worms, primary screen, SKN-1 inhibitor project, whole organism, uHTS, GFP/RFP fluorescence ratio, strain VP596. inhibition, % at 21.8 µM. C. elegans VP596 Pgst-4::GFP/RFP ratio, 24 h. 0.49% of 360,000 active;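 active = interference check ratio from 0.5 to 1.5 plus GFP to RFP signal ratio inhibition reaching or exceeding a fixed threshold, cut at about 30% in these data, passing the limit was not always enough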
Active calls of the source: *.

For COc1ccc2nc(NC(=O)c3ccc(NS(=O)(=O)c4cccs4)cc3)sc2c1 the results were SMARCA2 activ -1.2, NadD inh 5.1, NR3A LBD binder 25.4*, Vif imaging -1.1 and SKN-1 inh -5.7.
Screening CC1(C)CC(=O)C2=C(C1)N(Cc1ccco1)C(=O)C2(NC(=O)c1cccnc1)C(F)(F)F (centres undefined) returned esBAF inh -5.1, SMARCA2 activ -4.2, NadD inh 4.2, NR3A LBD binder -1.6, Vif imaging 17.9 and SKN-1 inh -2.5.
Screening CCOc1ccc(NC(=O)Nc2cc(-c3ccccc3)sc2C(=O)OC)cc1 returned esBAF inh -1.2, SMARCA2 activ 1.5, NadD inh -0.1, NR3A LBD binder 21.4*, Vif imaging -4.0 and SKN-1 inh 9.7.
For CC(C)N1CCc2c(sc(NC(=O)c3ccco3)c2C(N)=O)C1 the results were esBAF inh 0.7, SMARCA2 activ 0.9, NadD inh 1.0, NR3A LBD binder 0.6, Vif imaging 25.3 and SKN-1 inh 6.6.
Screening CCn1c(CCNC(=O)c2cccs2)nnc1SCC(=O)Nc1nc(-c2ccccc2)cs1 returned esBAF inh 44.3*, SMARCA2 activ -4.9, NadD inh 2.0, NR3A LBD binder -6.3, Vif imaging -17.6 and SKN-1 inh 5.6.
For O=C(C[C@H]1CC[C@@H]2[C@H](COC[C@H](O)CN2Cc2cc(F)ccc2F)O1)NCc1ccc(Cl)cc1 the results were esBAF inh 2.5.
Screening CCC1=C(OC(=O)c2ccccc2)C(C)(C)C(c2ccccc2)OC1=O (centres undefined) returned esBAF inh 6.7, SMARCA2 activ -0.4, NadD inh -2.7, NR3A LBD binder 14.0*, Vif imaging 4.1 and SKN-1 inh -2.6.
Screening COc1cccc(CNC(=O)C[C@@H]2C=C[C@H](NC(=O)C3CCOCC3)[C@@H](CO)O2)c1 returned esBAF inh 0.4.
Screening Cc1nc(-c2ccccc2)cc(-c2ccccc2)n1 returned esBAF inh 3.9, SMARCA2 activ -5.1, NadD inh -2.9, NR3A LBD binder -0.2, Vif imaging -1.6 and SKN-1 inh 18.0.
CCC(=O)Nc1ccc2c(c1)C(=O)N(C)C[C@@H](OC)[C@@H](C)CN(C(=O)CN(C)C)[C@H](C)CO2 was read as esBAF inh -2.0.
`CCC(=NCCc1c(C)[nH]c2ccccc12)C1=C(O)CC(c2ccccc2)CC1=O` (centres undefined) gave esBAF inh 4.3, SMARCA2 activ -2.4, NadD inh 9.1, NR3A LBD binder 16.4*, Vif imaging -10.1 and SKN-1 inh 12.8.
For COc1ccc(NC(=O)Nc2ccc3c(c2)C(=O)N([C@H](C)CO)C[C@@H](C)[C@H](CN(C)S(=O)(=O)c2c(C)noc2C)OCCCC[C@H](C)O3)cc1 the results were esBAF inh -0.3.
Screening COc1cc(NC(=O)COc2ccccc2[N+](=O)[O-])ccc1NC(=O)c1cccs1 returned esBAF inh 49.9*, SMARCA2 activ 1.2, NadD inh -8.2, NR3A LBD binder -0.9, Vif imaging 52.8* and SKN-1 inh -5.0.
For CSc1nc(N)nc(SCC(=O)Nc2ccc(Cl)cc2)c1C#N the results were esBAF inh 11.7, SMARCA2 activ -4.6, NadD inh -4.8, NR3A LBD binder 28.6*, Vif imaging -3.4 and SKN-1 inh -1.3.
For O=C(CSc1ccccc1)Nc1ccc(S(=O)(=O)Nc2ncccn2)cc1 the results were esBAF inh 3.5, SMARCA2 activ -2.3, NadD inh 8.1, NR3A LBD binder -0.6, Vif imaging -3.3 and SKN-1 inh -5.7.
OC(COCc1ccccc1)CN1CCCC1 (centres undefined) was read as esBAF inh -6.1, SMARCA2 activ -1.4, NadD inh 2.1, NR3A LBD binder 10.5*, Vif imaging -1.5 and SKN-1 inh 8.0.
`Cc1cccc(-c2nc(C#N)c(NC3CCCCC3)o2)c1` gave esBAF inh 61.5*, SMARCA2 activ 1.0, NadD inh -4.3, NR3A LBD binder -12.6, Vif imaging -0.2 and SKN-1 inh -9.2.
O=C(Nc1ccc2c(c1)OCO2)c1ccc(Cl)c(S(=O)(=O)N2CCOCC2)c1 was read as esBAF inh 8.7, SMARCA2 activ 1.1, NadD inh 0.4, NR3A LBD binder 17.6*, Vif imaging -21.0 and SKN-1 inh 16.5.
`N/C(=N\N=C\c1ccc(O)c(O)c1)c1nonc1N` gave esBAF inh 65.1*, SMARCA2 activ 5.0, NadD inh -1.3, NR3A LBD binder 2.9, Vif imaging -1.2 and SKN-1 inh 7.2.
Screening Cc1ccc(CCNC(=O)C2CCCN2S(=O)(=O)c2ccc3c(c2)CCC(=O)N3)cc1 (centres undefined) returned esBAF inh 11.9, NadD inh 2.4, NR3A LBD binder -2.5 and SKN-1 inh 2.8.
For O=C(Nc1ccc2c(c1)OCO2)c1cccc(F)c1 the results were SMARCA2 activ 2.5, NadD inh -8.8, NR3A LBD binder -20.6, Vif imaging 0.3 and SKN-1 inh 40.1*.
COc1ccc(-c2ccc([C@@H]3[C@@H](C#N)N(C(=O)NC4CCCC4)[C@H]3CO)cc2)cc1 was read as esBAF inh -1.8.
`COc1ccccc1NC(=O)c1ccccc1NC(=O)c1ccccn1` gave esBAF inh 13.4, SMARCA2 activ 0.8, NadD inh -2.4, NR3A LBD binder 0.2, Vif imaging 51.0* and SKN-1 inh 11.2.
For CCCCP(=O)(CCCC)c1ccccc1C(=O)O the results were esBAF inh -0.6, SMARCA2 activ 0.0, NR3A LBD binder 12.2* and Vif imaging 11.0.
Cc1cccc(NC(=O)NCCc2c[nH]c3ccccc23)c1 was read as esBAF inh 4.8, SMARCA2 activ -1.3, NadD inh -9.1, NR3A LBD binder 8.5, Vif imaging -1.3 and SKN-1 inh 23.8.
COc1cccc(NC(=S)N(Cc2cccc(Br)c2)CC2CCC(C(=O)O)CC2)c1 (centres undefined) was read as esBAF inh 3.3, SMARCA2 activ -0.9, NadD inh 4.7, NR3A LBD binder 17.0*, Vif imaging -15.9 and SKN-1 inh -1.7.
For O=C(N/N=C/c1cccc(Oc2ccccc2)c1)c1cc[n+]([O-])cc1 the results were SMARCA2 activ -4.6, NadD inh 1.1, NR3A LBD binder -2.6, Vif imaging 0.0 and SKN-1 inh 7.0.

Bioassay records (PubChem)
